From PubChem BioAssay (Tox21) come the findings set out here.

Records with an inconclusive call do not appear. Values without a mark were called inactive. The source made the active and inactive calls. Calls come from the whole dose curve; as a rule, active = well fitted cell-killing curve with a large enough effect in the repeat runs; inconclusive = weak or mixed curves, or effect the other way; inactive = flat fitted curve, though single readings scatter.

Assay [1] in a line: cAMP Responsive Elements (CRE) small molecule antagonists, cell-based qHTS assay: qHTS cell viability counter screen (AID 2060913). Note: nearly all actives have a fitted effect of over 40% in size. In outline: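 Cytotoxicity read in the same wells as the CRE-bla HEK293T antagonist assay: after 3 h compound with 0.25 uM NKH477 final and 2 h beta-lactamase substrate, CellTiter-Glo luminescence measured.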
Assay [2] can be described thus: cAMP Responsive Elements (CRE) small molecule agonists, cell-based qHTS assay: qHTS cell viability counter screen (AID 2060914). Note: nearly all actives have a fitted effect of over 50% in size. In outline: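 HEK 293T CRE-bla; DMEM + 10% dialyzed FBS, 25 mM HEPES; 18 h pre-incubation; compound 3 h, 37 °C/5% CO2; CellTiter-Glo added after reporter read; luminescence after 30 min RT.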
% is set by controls: 0 for no effect and ±100 for the full control effect.

As for `CN(C)C(=O)COC(=O)Cc1ccc(OC(=O)c2ccc(N=C(N)N)cc2)cc1`, the Potency result in assay [1] and in assay [2] was “inactive” each time.

As for `CCC(C)(C)c1cc(O)c(C(C)(C)CC)cc1O`, the Potency result in assay [1] and in assay [2] was “inactive” each time.

`CCCCCCCCCCCC(=O)[O][Sn]([CH2]CCC)([CH2]CCC)[O]C(=O)CCCCCCCCCCC`: the Potency result in assay [1] and in assay [2] was “inactive” in each case.

On to `CC(=O)OC(C)=O`, for which the Potency result in assay [1] and in assay [2] was “inactive” each time.

Consider `CCCCCCOC(C)=O`, for which the Potency result in assay [1] and in assay [2] was “inactive” throughout.

Turning to `N#CSCSc1nc2ccccc2s1`, the Potency entry in assay [1] and in assay [2] was “inactive” each time.

`CC(C)NCC(O)COc1cccc2ccccc12` (stereo not given): the Potency entry in assay [1] and in assay [2] was “inactive” throughout.

For the compound `CCCCCC(=O)OCCc1ccccc1`, the Potency result in assay [1] and in assay [2] was “inactive” in each case.

In the case of `CN1CC(=O)NC1=N`, the Potency entry in assay [1] and in assay [2] was “inactive” each time.

With `Cc1c(Cl)c(=O)oc2cc(O)ccc12`, the Potency result in assay [1] and in assay [2] was “inactive” in each case.

In the case of `O=C(NCCO[N+](=O)[O-])c1cccnc1`, the Potency result in assay [1] and in assay [2] was “inactive” in each case.

Turning to `CCC(=O)c1c(O)cc(O)cc1O`, the Potency result in assay [1] and in assay [2] was “inactive” in each case.

For `CN(CCOc1ccc(NS(C)(=O)=O)cc1)CCc1ccc(NS(C)(=O)=O)cc1`, the Potency entry in assay [1] and in assay [2] was “inactive” in each case.

As to `c1cc2ccc3ccc4ccc5cccc6c(c1)c2c3c4c56`, the viability change, negative = cytotoxic in assay [1] is 18.5% [at 3.27 µM]. The activity change, negative = cytotoxicity in assay [2] was -0.0627% [at 3.27 µM].

As to `OCCC(F)(F)C(F)(F)C(F)(F)C(F)(F)C(F)(F)C(F)(F)F`, the Potency result in assay [1] and in assay [2] was “inactive” in each case.

As to `CC(N)C12CC3CC(CC(C3)C1)C2` (stereo not given), the Potency result in assay [1] and in assay [2] was “inactive” in each case.

Regarding `O=C(O)CC(C(=O)O)S(=O)(=O)O` (stereo not given), the Potency entry in assay [1] and in assay [2] was “inactive” in each case.

For the compound `CCC(C)OC(C)CC` (stereo not given), the Potency result in assay [1] and in assay [2] was “inactive” throughout.

Take `O=C(O)CNCC(=O)O`: in assay [1], the viability change, negative = cytotoxic was 19.6% [at 8.39 µM]. Further, in assay [2], the activity change, negative = cytotoxicity was -11.1% [at 8.39 µM].

Take `Fc1ccccc1`: the Potency result in assay [1] and in assay [2] was “inactive” each time.

In the case of `O=C1C(CCS(=O)c2ccccc2)C(=O)N(c2ccccc2)N1c1ccccc1` (stereo not given), the Potency result in assay [1] and in assay [2] was “inactive” in each case.

For `CCOC(=O)c1ccc(C#Cc2ccc3c(c2)C(C)(C)CCS3)nc1`, the Potency result in assay [1] and in assay [2] was “inactive” each time.

For the compound `CC(C)=CC1CC(C)CCO1` (stereo not given), the Potency entry in assay [1] and in assay [2] was “inactive” in each case.

As to `Nc1nc(N)c(-c2ccccc2)s1`, the Potency result in assay [1] and in assay [2] was “inactive” throughout.

Consider `c1ccc(OCc2ccc(CCCN3CCOCC3)cc2)cc1`, for which the Potency entry in assay [1] and in assay [2] was “inactive” throughout.

For the compound `O=C1CC2(CCCC2)CC(=O)N1CCNCC1COc2ccccc2O1` (stereo not given), the Potency entry in assay [1] and in assay [2] was “inactive” each time.

Turning to `Cc1cc(-c2ccccc2)nnc1NCCN1CCOCC1`, the Potency entry in assay [1] and in assay [2] was “inactive” throughout.

For the compound `CCOC(=O)/C=C/C(=O)OCC`, the Potency entry in assay [1] and in assay [2] was “inactive” throughout.

In the case of `C[N+]1(C)CCCC(OC(=O)C(O)(c2ccccc2)c2ccccc2)C1` (stereo not given), the Potency entry in assay [1] and in assay [2] was “inactive” in each case.

Regarding `O=C1OC(O)C(C(Cl)Cl)=C1Cl` (stereo not given), the Potency entry in assay [1] and in assay [2] was “inactive” in each case.

Consider `CCCCC(CC)CN` (stereo not given), for which the Potency entry in assay [1] and in assay [2] was “inactive” throughout.

Consider `CC1C2CC(CC2C2CCCC(O)C2)C1(C)C` (stereo not given), for which the Potency result in assay [1] and in assay [2] was “inactive” in each case.

As for `OCCN1CCN(CCCN2c3ccccc3Sc3ccc(C(F)(F)F)cc32)CC1`, the Potency entry in assay [1] and in assay [2] was “inactive” throughout.

For `O=S(=O)(O)c1ccccc1/C=C/c1ccc(-c2ccc(/C=C/c3ccccc3S(=O)(=O)O)cc2)cc1`, the Potency result in assay [1] and in assay [2] was “inactive” each time.

`Cc1cc(C(C)(C)C)cc(C)c1CC1=NCCN1`: the Potency result in assay [1] and in assay [2] was “inactive” throughout.

For the compound `COc1cc(Cl)c(OC)cc1N`, the Potency result in assay [1] and in assay [2] was “inactive” each time.

Regarding `CCCCN(CCCC)CCCCCCN(CCCC)CCCC`, the Potency result in assay [1] and in assay [2] was “inactive” throughout.

For `CCOC(=O)Cc1cccc2ccccc12`, the Potency result in assay [1] and in assay [2] was “inactive” throughout.

On to `O=C(c1ccccc1)c1ccc(O)c(O)c1O`, for which the Potency result in assay [1] and in assay [2] was “inactive” in each case.

Regarding `Cc1ccccc1Br`, the Potency entry in assay [1] and in assay [2] was “inactive” in each case.

As for `ON(Cc1ccccc1)Cc1ccccc1`, the Potency entry in assay [1] and in assay [2] was “inactive” throughout.

Turning to `CCOC(=O)CC(O)(CC(=O)OCC)C(=O)OCC`, the Potency result in assay [1] and in assay [2] was “inactive” each time.

For `COC(=O)c1ccc(O)cc1`, the Potency result in assay [1] and in assay [2] was “inactive” throughout.

On to `CCCCCCCCCCCCOC(=O)c1ccc(O)cc1`, for which the Potency result in assay [1] and in assay [2] was “inactive” throughout.

Regarding `CC(=O)SC[C@@H](C)C(=O)N1CCC[C@H]1C(=O)N[C@@H](Cc1ccccc1)C(=O)O`, the Potency entry in assay [1] and in assay [2] was “inactive” throughout.

Turning to `O=C(O)CNC(=O)c1ccc(CO)o1`, the Potency result in assay [1] and in assay [2] was “inactive” in each case.

On to `CC(C)C(=O)C(C)C`, for which the Potency entry in assay [1] and in assay [2] was “inactive” in each case.

In the case of `COc1ccc(C)cc1`, the Potency result in assay [1] and in assay [2] was “inactive” in each case.

With `CC(C)COC(=O)CCCCC(=O)OCC(C)C`, the Potency entry in assay [1] and in assay [2] was “inactive” throughout.

`CCOC(CN1CCN(CC(C)C(=O)c2ccccc2)CC1)c1ccccc1` (stereo not given): the viability change, negative = cytotoxic in assay [1] was 1.27% [at 18.9 µM]. For the same compound, the activity change, negative = cytotoxicity in assay [2] was -1.12% [at 18.9 µM].

With `CCCCCO`, the Potency entry in assay [1] and in assay [2] was “inactive” in each case.

On to `NC(N)=NS(=O)(=O)c1ccc(N)cc1`, for which the Potency entry in assay [1] and in assay [2] was “inactive” throughout.

Consider `Clc1ccc2cc3ccccc3cc2c1`, for which the Potency result in assay [1] and in assay [2] was “inactive” each time.

In the case of `Cc1ccnc2c1NC(=O)c1cccnc1N2C1CC1`, the Potency entry in assay [1] and in assay [2] was “inactive” each time.

Consider `CC(C)c1ccc2oc3nc(N)c(C(=O)O)cc3c(=O)c2c1`, for which the Potency entry in assay [1] and in assay [2] was “inactive” each time.

Consider `CCN(CC)CCNc1ccc(CNC=O)c2sc3ccc(OC)cc3c(=O)c12`, for which the Potency entry in assay [1] and in assay [2] was “inactive” throughout.

Consider `Nc1ncnc2c1ncn2Cc1c(F)cccc1Cl`, for which the Potency entry in assay [1] and in assay [2] was “inactive” in each case.

Regarding `Nc1cc(S(=O)(=O)O)ccc1O`, the Potency result in assay [1] and in assay [2] was “inactive” throughout.

As to `Cc1cccc(Nc2ccccc2)c1`, the Potency result in assay [1] and in assay [2] was “inactive” in each case.

In the case of `C=Cc1ccccc1`, the Potency result in assay [1] and in assay [2] was “inactive” in each case.
